Experimental findings from the supplement of paper PMC11732987, “Enantioselective OTUD7B fragment discovery through chemoproteomics screening and high-throughput optimisation” (Communications Chemistry, 2025) are described below.

A number with no mark means an inactive call.

Holding throughout (test): log2 ratio of Biotin-Ahx-Ub-VS probe labelling (fragment/DMSO); higher = less target engagement (more negative = stronger competition), active = hit call of the paper (q ≤ 0.05, log2 ratio ≤ -1)
Holding throughout (conditions): compound concentration: 200 uM; treatment time: 3 h

Test [1] concerns the target T1, USP19 (UniProt O94966).
T1 sequence (whole entry): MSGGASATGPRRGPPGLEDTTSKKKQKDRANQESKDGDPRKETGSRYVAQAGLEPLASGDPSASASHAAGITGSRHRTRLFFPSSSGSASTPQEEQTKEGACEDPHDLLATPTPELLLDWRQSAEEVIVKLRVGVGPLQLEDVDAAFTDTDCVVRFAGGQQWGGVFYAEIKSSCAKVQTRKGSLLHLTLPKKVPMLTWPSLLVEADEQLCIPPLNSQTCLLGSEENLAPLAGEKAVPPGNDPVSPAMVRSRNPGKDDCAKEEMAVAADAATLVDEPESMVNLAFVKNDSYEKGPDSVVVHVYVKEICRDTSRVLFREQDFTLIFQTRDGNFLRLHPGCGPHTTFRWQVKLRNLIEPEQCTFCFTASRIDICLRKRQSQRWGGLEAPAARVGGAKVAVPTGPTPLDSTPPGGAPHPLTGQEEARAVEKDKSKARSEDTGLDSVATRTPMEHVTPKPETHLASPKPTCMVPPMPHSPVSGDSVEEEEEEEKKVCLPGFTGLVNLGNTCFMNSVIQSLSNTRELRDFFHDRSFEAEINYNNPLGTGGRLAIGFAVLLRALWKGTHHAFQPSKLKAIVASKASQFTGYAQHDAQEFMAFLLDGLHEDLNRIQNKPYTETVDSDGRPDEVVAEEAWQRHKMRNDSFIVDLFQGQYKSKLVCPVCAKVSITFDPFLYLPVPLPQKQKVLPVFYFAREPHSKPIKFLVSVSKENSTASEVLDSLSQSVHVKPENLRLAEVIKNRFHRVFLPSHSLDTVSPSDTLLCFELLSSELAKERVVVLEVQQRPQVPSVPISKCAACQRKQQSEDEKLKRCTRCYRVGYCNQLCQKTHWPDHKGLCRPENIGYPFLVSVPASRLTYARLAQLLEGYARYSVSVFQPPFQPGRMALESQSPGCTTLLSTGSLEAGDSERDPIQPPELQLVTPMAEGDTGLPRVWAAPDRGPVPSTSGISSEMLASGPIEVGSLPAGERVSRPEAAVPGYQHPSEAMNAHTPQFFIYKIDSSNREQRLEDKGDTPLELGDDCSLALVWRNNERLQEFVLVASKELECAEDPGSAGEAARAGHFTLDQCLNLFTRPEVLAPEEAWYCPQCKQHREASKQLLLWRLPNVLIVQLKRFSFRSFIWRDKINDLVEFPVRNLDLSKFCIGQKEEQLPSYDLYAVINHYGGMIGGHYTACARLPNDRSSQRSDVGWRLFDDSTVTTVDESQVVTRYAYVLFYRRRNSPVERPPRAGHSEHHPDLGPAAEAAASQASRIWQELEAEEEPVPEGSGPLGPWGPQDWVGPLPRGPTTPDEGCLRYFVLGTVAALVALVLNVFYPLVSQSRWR
In outline:
(§1)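 Each value is an average log2 ratio of fragment to vehicle, tested by unpaired t-test. The underlying Spectronaut label-free quantities were global-median-normalised, and only proteins with ≥2 unique peptides were included. Triplicate HEK293T lysate samples (495 µg) were exposed to fragment at 200 µM or vehicle for 3 h, then to Biotin-Ahx-Ub-VS at 0.5 µM final for 1 h, before NeutrAvidin enrichment of labelled DUBs, LysC and trypsin digestion, and diaPASEF LC-MS/MS.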

Test [2] concerns the target USP24 (UniProt Q9UPU5). In outline: as §1
In test [3] the target is T2, USP25 (UniProt Q9UHP3).
T2 sequence (whole entry): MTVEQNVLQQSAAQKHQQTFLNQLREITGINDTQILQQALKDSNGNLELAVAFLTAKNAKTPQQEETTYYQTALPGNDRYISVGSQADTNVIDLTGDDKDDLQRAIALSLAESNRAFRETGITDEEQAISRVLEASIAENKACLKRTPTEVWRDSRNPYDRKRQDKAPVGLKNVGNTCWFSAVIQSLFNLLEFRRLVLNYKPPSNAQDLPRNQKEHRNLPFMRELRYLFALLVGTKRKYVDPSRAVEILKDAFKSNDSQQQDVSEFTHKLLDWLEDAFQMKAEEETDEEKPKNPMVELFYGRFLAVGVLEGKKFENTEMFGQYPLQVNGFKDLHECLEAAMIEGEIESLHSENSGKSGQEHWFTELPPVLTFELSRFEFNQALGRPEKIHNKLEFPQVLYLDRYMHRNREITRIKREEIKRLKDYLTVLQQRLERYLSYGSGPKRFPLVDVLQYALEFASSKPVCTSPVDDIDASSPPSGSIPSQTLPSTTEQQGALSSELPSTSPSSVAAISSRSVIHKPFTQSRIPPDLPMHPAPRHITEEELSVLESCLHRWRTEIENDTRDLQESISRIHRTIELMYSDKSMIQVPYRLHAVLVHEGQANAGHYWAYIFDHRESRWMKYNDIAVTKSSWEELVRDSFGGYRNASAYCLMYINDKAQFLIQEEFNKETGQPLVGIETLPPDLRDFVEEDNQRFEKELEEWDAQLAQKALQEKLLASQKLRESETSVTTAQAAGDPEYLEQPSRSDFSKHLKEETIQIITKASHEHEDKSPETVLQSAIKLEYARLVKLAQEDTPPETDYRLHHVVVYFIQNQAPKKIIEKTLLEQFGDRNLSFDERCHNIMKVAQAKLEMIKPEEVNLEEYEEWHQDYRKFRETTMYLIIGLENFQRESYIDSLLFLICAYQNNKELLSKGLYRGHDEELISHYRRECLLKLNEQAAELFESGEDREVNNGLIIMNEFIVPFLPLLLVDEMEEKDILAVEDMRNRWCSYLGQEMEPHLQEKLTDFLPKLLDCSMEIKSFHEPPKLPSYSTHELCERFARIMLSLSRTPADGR
In outline: as §1

For test [4], the target named is T3, USP28 (UniProt Q96RU2).
T3 sequence (whole entry): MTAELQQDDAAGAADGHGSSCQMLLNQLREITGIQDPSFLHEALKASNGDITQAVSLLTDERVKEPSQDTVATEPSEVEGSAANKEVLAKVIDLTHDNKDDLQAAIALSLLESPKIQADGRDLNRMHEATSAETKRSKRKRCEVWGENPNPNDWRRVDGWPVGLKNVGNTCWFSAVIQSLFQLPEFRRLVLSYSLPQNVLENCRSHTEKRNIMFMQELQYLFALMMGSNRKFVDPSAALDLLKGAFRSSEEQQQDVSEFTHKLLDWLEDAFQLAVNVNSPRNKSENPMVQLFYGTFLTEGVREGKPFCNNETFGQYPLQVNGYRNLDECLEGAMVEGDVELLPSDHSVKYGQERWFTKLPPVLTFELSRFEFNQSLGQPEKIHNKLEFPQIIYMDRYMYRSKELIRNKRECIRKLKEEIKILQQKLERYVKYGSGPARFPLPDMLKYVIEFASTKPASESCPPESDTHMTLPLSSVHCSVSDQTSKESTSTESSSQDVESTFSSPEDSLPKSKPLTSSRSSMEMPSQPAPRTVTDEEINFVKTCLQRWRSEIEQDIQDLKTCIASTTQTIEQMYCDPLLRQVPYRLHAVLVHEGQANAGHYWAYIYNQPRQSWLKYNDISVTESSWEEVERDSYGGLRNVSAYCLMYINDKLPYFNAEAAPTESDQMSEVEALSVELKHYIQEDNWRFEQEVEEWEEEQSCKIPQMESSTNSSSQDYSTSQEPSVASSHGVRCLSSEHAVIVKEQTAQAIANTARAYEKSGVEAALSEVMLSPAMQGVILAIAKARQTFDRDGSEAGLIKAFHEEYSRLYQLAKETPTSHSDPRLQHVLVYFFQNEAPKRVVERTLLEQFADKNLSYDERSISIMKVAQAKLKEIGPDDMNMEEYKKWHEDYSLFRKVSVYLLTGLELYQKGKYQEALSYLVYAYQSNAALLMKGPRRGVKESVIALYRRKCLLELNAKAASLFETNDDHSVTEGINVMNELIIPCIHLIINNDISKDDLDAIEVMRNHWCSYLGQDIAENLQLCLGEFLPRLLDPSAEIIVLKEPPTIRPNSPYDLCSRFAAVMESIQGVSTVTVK
In outline: as §1

USP24, sequence (Q9UPU5 whole entry): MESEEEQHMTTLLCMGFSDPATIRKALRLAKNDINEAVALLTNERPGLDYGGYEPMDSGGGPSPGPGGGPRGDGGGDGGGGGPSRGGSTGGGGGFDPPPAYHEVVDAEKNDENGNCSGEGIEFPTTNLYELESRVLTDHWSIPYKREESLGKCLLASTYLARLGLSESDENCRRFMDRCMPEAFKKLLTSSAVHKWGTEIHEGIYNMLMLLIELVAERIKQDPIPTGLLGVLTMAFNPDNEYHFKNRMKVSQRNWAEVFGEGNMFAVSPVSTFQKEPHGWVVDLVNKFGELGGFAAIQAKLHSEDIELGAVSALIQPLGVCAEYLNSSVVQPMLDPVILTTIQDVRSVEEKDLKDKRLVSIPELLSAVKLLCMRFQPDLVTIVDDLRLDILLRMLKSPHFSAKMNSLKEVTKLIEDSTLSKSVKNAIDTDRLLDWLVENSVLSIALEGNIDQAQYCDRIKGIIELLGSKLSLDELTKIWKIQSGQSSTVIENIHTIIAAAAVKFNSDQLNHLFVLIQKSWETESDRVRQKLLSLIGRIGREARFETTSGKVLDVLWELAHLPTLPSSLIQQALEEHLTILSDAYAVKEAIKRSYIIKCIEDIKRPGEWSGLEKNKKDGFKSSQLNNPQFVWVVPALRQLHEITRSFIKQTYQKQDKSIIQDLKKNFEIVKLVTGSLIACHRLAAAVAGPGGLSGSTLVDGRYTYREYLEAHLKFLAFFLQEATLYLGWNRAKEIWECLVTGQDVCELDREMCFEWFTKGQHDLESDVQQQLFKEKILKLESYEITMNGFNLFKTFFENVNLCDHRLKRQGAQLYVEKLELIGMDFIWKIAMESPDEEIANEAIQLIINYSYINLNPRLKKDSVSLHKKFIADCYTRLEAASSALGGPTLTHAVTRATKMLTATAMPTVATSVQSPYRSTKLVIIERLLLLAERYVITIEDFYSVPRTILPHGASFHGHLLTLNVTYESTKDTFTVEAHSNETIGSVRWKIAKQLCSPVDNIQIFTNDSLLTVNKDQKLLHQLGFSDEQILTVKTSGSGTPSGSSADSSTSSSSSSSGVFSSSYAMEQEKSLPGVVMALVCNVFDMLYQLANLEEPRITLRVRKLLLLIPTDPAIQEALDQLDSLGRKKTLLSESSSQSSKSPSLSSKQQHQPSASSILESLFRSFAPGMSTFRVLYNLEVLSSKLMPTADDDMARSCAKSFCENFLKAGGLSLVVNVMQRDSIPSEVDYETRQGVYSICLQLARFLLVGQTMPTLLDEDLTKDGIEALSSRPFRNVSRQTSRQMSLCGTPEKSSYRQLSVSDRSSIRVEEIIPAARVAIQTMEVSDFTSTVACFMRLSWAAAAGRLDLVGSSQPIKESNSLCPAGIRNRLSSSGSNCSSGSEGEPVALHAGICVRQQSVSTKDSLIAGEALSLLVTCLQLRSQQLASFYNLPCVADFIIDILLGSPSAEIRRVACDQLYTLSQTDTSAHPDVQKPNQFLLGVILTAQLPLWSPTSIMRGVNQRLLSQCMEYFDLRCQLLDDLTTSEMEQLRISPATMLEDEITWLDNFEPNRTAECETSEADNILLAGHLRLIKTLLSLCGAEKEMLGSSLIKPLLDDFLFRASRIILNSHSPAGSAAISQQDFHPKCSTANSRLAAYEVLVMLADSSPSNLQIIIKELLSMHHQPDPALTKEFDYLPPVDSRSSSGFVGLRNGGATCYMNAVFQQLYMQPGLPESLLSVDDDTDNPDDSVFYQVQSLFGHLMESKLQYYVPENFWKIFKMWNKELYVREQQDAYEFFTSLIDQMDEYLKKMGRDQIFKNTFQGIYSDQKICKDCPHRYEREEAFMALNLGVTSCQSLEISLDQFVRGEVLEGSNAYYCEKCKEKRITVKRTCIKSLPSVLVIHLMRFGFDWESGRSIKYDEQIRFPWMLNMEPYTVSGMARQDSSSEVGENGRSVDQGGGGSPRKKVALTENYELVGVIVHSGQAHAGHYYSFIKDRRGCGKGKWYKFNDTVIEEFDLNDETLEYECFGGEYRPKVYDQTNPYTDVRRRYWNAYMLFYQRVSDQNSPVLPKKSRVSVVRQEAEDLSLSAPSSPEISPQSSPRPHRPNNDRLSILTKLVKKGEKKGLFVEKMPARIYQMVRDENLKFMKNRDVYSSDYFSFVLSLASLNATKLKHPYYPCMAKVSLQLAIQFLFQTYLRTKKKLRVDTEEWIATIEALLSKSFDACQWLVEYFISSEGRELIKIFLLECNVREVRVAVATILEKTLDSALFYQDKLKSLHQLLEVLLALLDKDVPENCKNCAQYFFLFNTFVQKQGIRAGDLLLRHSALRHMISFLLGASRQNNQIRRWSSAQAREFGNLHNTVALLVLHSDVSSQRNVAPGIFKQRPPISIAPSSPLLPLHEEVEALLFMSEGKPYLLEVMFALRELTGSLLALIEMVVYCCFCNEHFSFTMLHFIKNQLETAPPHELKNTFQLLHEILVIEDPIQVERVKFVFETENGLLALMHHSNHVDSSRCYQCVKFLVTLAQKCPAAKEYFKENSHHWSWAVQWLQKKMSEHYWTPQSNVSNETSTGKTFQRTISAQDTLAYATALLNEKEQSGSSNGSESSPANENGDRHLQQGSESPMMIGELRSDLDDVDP

In the case of `O=C(CCl)Nc1cc2c(cc1Cl)OCCCO2`, the “log2 ratio of Biotin-Ahx-Ub-VS probe labelling” value in test [1] was 0.113; in test [2] it was 0.00346; in test [3], -2.47 (active); in test [4], -1.92 (active).
